PubChem BioAssay (Tox21)
Records with an inconclusive call do not appear. The source made the active and inactive calls. Unless noted, calls follow the shape of the dose curve; as a rule, active = well fitted curve in the direction sought with a large enough effect in the repeat runs; inconclusive = weak or mixed curves; inactive = no such curve, though single readings can be large; an effect the other way counts as inactive or inconclusive.

What was measured:
[1] = qHTS assay to identify small molecule HDAC inhibitors (AID 1259364); also: top concentration of the series differs between compounds; nearly all actives have a fitted effect of over 45% in size
In short: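 Homogeneous cell-based luminescent assay of endogenous class I/II HDAC activity; HCT-116 cells, 2 h compound exposure, 30 min HDAC-Glo development at RT.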

[2] = qHTS assay to identify small molecule HDAC inhibitors - cell viability counter screen (AID 1259365); also: nearly all actives have a fitted effect of over 50% in size; also: potency is read from the fitted curve at half-maximal effect; as to activity change, negative = cytotoxicity: series mostly up to about 92 µM
In short: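 Following a 2hr exposure of overnight-plated wild-type HCT-116 cells to DMSO-delivered compounds, CellTiter-Glo was added and luminescence recorded after 30min at room temperature.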

[3] = qHTS assay to identify small molecule agonists of the sonic hedgehog signaling (Shh) pathway - cell viability counter screen (AID 1259366); also: nearly all actives have a fitted effect of over 50% in size; also: potency is read from the fitted curve at half-maximal effect
In short: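 After a 4hr attachment at 37C, NIH/3T3 cells bearing an integrated Gli1-driven luciferase reporter were dosed with compounds. Treatment lasted 24hr, with the final hour including CellTiter-Fluor for a fluorescence viability measurement.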

[4] = qHTS assay to identify small molecule antagonists of the sonic hedgehog signaling (Shh) pathway - cell viability counter screen (AID 1259367); also: nearly all actives have a fitted effect of over 55% in size; also: potency is read from the fitted curve at half-maximal effect
In short: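 NIH/3T3-derived Gli1-Luc reporter cells, 2,000/well, plated 4 hr before compound addition, then stimulated with conditioned medium for 24 hr at 37C. Viability measured in the same wells by CellTiter-Fluor fluorescence, reagent added at 23 hr for 1 hr.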

[5] = qHTS assay to identify small molecule antagonists of the sonic hedgehog signaling (Shh) pathway (AID 1259369; calls by dose curve; also: nearly all actives have a fitted effect of over 45% in size; also: potency is read from the fitted curve at half-maximal effect)
In short: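 Inhibition of Shh signalling is measured as reduced Gli1-response-element firefly luciferase output in an NIH/3T3-derived stable reporter clone stimulated with conditioned medium for 24hr.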

[6] = biological target: Estrogen receptor beta (Homo sapiens) (UniProt Q92731); experiment: qHTS assay to identify small molecule agonists of the estrogen receptor beta (ER-beta) signaling pathway (AID 1259377; active = well fitted activation curve with a large enough effect in the signal ratio in the repeat runs, not every such curve was filed as active; the % refers to the signal ratio)
Estrogen receptor beta (Homo sapiens), sequence (Q92731 whole entry, looked up): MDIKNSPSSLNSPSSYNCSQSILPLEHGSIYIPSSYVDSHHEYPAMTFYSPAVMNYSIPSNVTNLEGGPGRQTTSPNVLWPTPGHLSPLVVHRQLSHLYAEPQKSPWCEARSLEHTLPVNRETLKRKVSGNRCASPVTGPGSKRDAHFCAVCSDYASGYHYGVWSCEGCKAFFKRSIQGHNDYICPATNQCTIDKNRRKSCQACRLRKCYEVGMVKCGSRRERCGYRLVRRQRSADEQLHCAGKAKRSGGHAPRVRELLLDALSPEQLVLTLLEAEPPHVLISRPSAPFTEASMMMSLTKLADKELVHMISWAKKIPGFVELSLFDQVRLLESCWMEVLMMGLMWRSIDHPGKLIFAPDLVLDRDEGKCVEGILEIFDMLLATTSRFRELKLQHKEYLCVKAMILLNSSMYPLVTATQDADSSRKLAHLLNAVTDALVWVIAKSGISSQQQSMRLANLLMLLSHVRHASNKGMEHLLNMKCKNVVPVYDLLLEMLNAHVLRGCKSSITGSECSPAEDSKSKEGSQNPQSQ
In short: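 In HEK293T cells bearing a UAS-beta-lactamase reporter under ER-beta control, DMSO-delivered compounds were incubated for 16 hr at 37C. Activity was detected as fluorescence 2 hours after LiveBLAzer B/G FRET substrate addition.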

[7] = biological target: Estrogen receptor beta (Homo sapiens) (UniProt Q92731); experiment: qHTS assay to identify small molecule antagonists of the estrogen receptor beta (ER-beta) signaling pathway (AID 1259378; active = well fitted inhibition curve with a large enough effect in the signal ratio in the repeat runs, not every such curve was filed as active; the % refers to the signal ratio; also: potency is read from the fitted curve at half-maximal effect)
In short: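 ER-beta-UAS-bla HEK293T cells in 2% charcoal-stripped FBS medium treated with compound plus 1nM final 17-beta-estradiol for 16 hr at 37C. Beta-lactamase reporter read by FRET substrate fluorescence after 2 hours at room temperature.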

[8] = qHTS assay to identify small molecule agonists of the sonic hedgehog signaling (Shh) pathway (AID 1259368; calls by dose curve;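 also: NIH/3T3-derived 3T3Gli1-Luc cells carrying a stable Gli1-driven firefly luciferase reporter; series mostly up to about 92 µM; nearly all actives have a fitted effect of over 15% in size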)
In short: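 Steps: seed 3T3 Gli1-Luc cells, incubate 4 hr at 37 C, pin-transfer compounds in DMSO alongside a positive control, incubate 24 hr, add luciferase detection reagent, wait 30 min at room temperature, read luminescence.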
% is scaled to controls: 0 for no effect and ±100 for the full control effect.

Nc1cc([N+](=O)[O-])ccc1Cl
inactive: Potency [1] | Potency [2] | Potency [3] | Potency [4] | Potency [5] | outcome [6] | Potency [7]

CS(=O)(=O)c1ccc([C@@H](CC2CCCC2)C(=O)Nc2cnccn2)cc1Cl
inactive: Potency [1]
active: Potency [3] 21.7 µM

SC1CCCCC1
inactive: Potency [1] | Potency [2] | Potency [3] | Potency [8] | Potency [5] | outcome [6] | Potency [7]

COc1cccc(-c2ccc(/C=C\CN3CCCCCC3)cc2Cl)c1
inactive: Potency [1] | Potency [2] | Potency [8] | outcome [6]
active: Potency [5] 10.8 µM

CSc1ccc(O)cc1C
active: Potency [3] 43.3 µM | Potency [4] 27.3 µM | Potency [5] 13.7 µM | Potency [7] 54.5 µM
inactive: Potency [2]

CN(C)CCOc1ccc(/C(=C(/CCCl)c2ccccc2)c2ccccc2)cc1
inactive: Potency [2]
active: Potency [3] 51 µM | Potency [5] 36.1 µM

O=C1OC2(c3ccccc31)c1ccc(O)c(Br)c1Oc1c2ccc(O)c1Br
inactive: Potency [1] | Potency [2] | Potency [8] | Potency [5]

CC/C(=C(/c1ccc(O)cc1)c1ccc(OCCN(C)C)cc1)c1ccccc1
inactive: Potency [1] | Potency [8]
active: Potency [3] 18 µM | Potency [4] 18 µM | Potency [5] 14.3 µM

N#CCCOCCC#N
inactive: Potency [1] | Potency [2] | Potency [3] | Potency [8] | outcome [6] | Potency [7]

C=Cc1ccc(O)c(OC)c1
active: Potency [3] 54.5 µM | Potency [4] 27.3 µM | Potency [5] 13.7 µM
inactive: Potency [1] | Potency [2] | Potency [7]

COc1cc2ncnc(Nc3cccc(Cl)c3)c2cc1OC
inactive: activity change, negative = cytotoxicity [2] 2.53% [at 19 µM] | viability change, negative = cytotoxic [4] -19.1% [at 19 µM] | activity change [8] -3.79% [at 18.9 µM, active compounds read high] | activation [6] -5.03% [at 19 µM] | activity, negative = inhibition [7] -15.9% [at 19 µM]

O=C1CCC/C=C\CCCCCCCCCC1
inactive: Potency [1] | Potency [2] | Potency [3] | Potency [8] | outcome [6] | Potency [7]

N#Cc1nc(Cl)c(Cl)c(Cl)c1Cl
active: Potency [3] 5.45 µM | Potency [4] 10.9 µM
inactive: Potency [8]

O=C(CCCCCCCCc1cccnc1)N1CCC(C=C(c2ccccc2)c2ccccc2)CC1
active: Potency [5] 17.2 µM | Potency [7] 15.4 µM
inactive: Potency [1] | Potency [2] | Potency [4] | outcome [6]

O=C1Cc2ccccc2C1
inactive: Potency [8] | Potency [5]

CN(C[C@@H](CC[N+]12CCC(C3CCCCC3)(CC1)CC2)c1ccc(Cl)c(Cl)c1)C(=O)c1cc(C(F)(F)F)cc(C(F)(F)F)c1
inactive: Potency [4] | Potency [8] | Potency [5]
active: Potency [2] 12.2 µM

CN1CCN(CCCN2c3ccccc3Sc3ccc(C(F)(F)F)cc32)CC1
active: Potency [3] 26.6 µM | Potency [5] 10.6 µM
inactive: Potency [2] | Potency [4] | Potency [8]

CC1CCC(C(C)(C)O)CC1 (configuration not stated)
inactive: Potency [2] | Potency [3] | Potency [8] | Potency [5]

O=C(Nc1ccc([N+](=O)[O-])cc1)Nc1ccc([N+](=O)[O-])cc1 (tested in a mixture with another compound)
inactive: Potency [1] | Potency [2] | Potency [3] | Potency [8] | outcome [6] | Potency [7]

CC(C)(C)C1=CC(=O)C(C(C)(C)C)=CC1=O
inactive: Potency [1] | Potency [2] | Potency [3] | Potency [8] | outcome [6]

Cc1cc(F)ccc1-c1cc(N2CC[C@@H](O)[C@H]2CO)ncc1N(C)C(=O)C(C)(C)c1cc(C(F)(F)F)cc(C(F)(F)F)c1
inactive: Potency [1] | Potency [2] | Potency [8]
active: Potency [3] 42.6 µM | Potency [7] 19 µM

c1ccc2cc3c4ccccc4c4ccccc4c3cc2c1
inactive: Potency [1] | Potency [3] | Potency [4] | Potency [8] | Potency [5] | outcome [6] | Potency [7]

ClC(c1ccccc1)(c1ccccc1)c1ccccc1
inactive: Potency [1] | Potency [2] | Potency [3] | Potency [8] | Potency [5]

COc1c(Br)cc(Br)c(C)c1Br
inactive: Potency [1] | Potency [2] | Potency [3] | Potency [4] | Potency [5]

CC(O)(c1ccc(Cl)cc1)c1ccc(Cl)cc1
active: Potency [5] 43.3 µM
inactive: Potency [1] | Potency [2] | Potency [3] | Potency [8] | outcome [6]

CO[Si](OC)(c1ccccc1)c1ccccc1
active: Potency [4] 43.3 µM | Potency [5] 21.7 µM
inactive: Potency [2] | Potency [8] | Potency [7]

CCOC(=O)C1=NN(c2ccc(Cl)cc2Cl)C(C)(C(=O)OCC)C1 (configuration not stated)
inactive: Potency [2] | Potency [3] | Potency [4] | Potency [8] | outcome [6]

CCCCCCCC1CCC(=O)O1 (configuration not stated)
inactive: Potency [1] | Potency [8]

COc1cc([C@@H]2c3cc4c(cc3[C@@H](O[C@@H]3O[C@@H]5CO[C@@H](C)O[C@H]5[C@H](O)[C@H]3O)[C@H]3COC(=O)[C@H]23)OCO4)cc(OC)c1O
active: Potency [4] 60.4 µM
inactive: Potency [1] | Potency [2] | Potency [8] | outcome [6] | Potency [7]
